Sequences and labels used below:
B1: ENSMUSG00000043670.63|Diras1 (ssRNA)
RNA: GGGAGUUCUACAGUCCGACGAUCGCUUCGAUAUCCGCAUGCUAAGACCUCUCCCUCUAUAUCUCUUUGCUCCCCCACCCCCAUUCUAUCUGCACCCCACAACCACACACUGGAGGUUUGAUCCCUGUGGAUCUGAAAACAGGGACCUGGCUAAGGAACUGCUCAUCCCAGUCAGGCCCAGAGAGGUUACCUUGCCUCUCCAUCUCUGUCCCUGUGUGCCCAGCCAUGCCCACUGUCCCUGUCCCUCACAUUCUAUCACUGUGACCUCUGGGGAGUGCCCAUUGACCUCAUCUUCCUUCACUAACUCUUGCGGUCGCACUAGUGUGGAAUUCUCGGGUGUCAAGG
B2: ENSMUSG00000058297.300|Spock2 (ssRNA)
RNA: GGGAGUUCUACAGUCCGACGAUCGCUUCGAUAUCCGCAUGCUAAGGGCCACCCUGAUGCCCAGGAAGAGUGAGGGCAGCCCCCUGUGUGGUGGAAGAGGCUGGGCAGCUAGCUACUGGGGACCUUGUGCUGAGGCUUCCAGGACAAAGCCCCAGUCUGGCUCUCCCCCAGCCUCUCAGGGGCACUGGCUGGUCACAUCCACUGAGUAUUGAUCGGUUGGACUUUAGGGAAGAGCCUCCUCCUUCCCAUUCCUUUCUGCCACCCUGGAAUGGCCACCUUAAUCGUCAUCUCCUCGGGGGGAAUACUCUUGCGGUCGCACUAGUGUGGAAUUCUCGGGUGUCAAGG
B3: ENSMUSG00000031028.551|Tub (ssRNA)
RNA: GGGAGUUCUACAGUCCGACGAUCGCUUCGAUAUCCGCAUGCUACCUGGUUUCCCUUCUCAGCAGUCCUGGCCUCCCCUUCUCUGUAUUCCUUGCCCCAGCUACGAUAUCCUCAUGGGAUUUCAGGAUGCCAGGUGCCAUCAAAGCAUGCUUUUUUGUGGUGCCUAGCACUGUGACUGGGGCCCAACUGCCCUGCAGAGUUGGGACCUUGCACUGCCCUAGACCCUGGCUUUAGAUCUGCUUCAGUCUCCAGAACAGGCUAUGGGAUAGAUUUUUCUUUCAGUUUAUGGCCACCUGCCCAAAUUCUCUUGCGGUCGCACUAGUGUGGAAUUCUCGGGUGUCAAGG
B4: ENSMUSG00000028439.8|Fam219a|14:18;220:226 (ssRNA)
RNA: GGGAGUUCUACAGUCCGACGAUCGCUUCGAUAUCCGCAUGCUAAACCCCACCUGCAACACAUGUCAGGCCACUUCCUCCACCGCCUGCCACAUUCAGUAGUGGGCGGGGUCGCCGCGGUGCACGGGGCGCUGACCUGGGCCCGGUGGGAUGCAGCAGGAGAGACCCCUACCCUGCUGGUCCACUGGUCCCCAGCCCCGCGCCUCUUAGAGCCGCCAACCUCGUAACAGUCAUUGCUUCCUCCUAUGGUAGGACGUGUACCUCACACACAUCAAGGAGCCGGAGAAACCAAAACCGGGUCUGUCCUCUUGCGGUCGCACUAGUGUGGAAUUCUCGGGUGUCAAGG
B5: ENSMUSG00000034801.23|Sos2 (ssRNA)
RNA: GGGAGUUCUACAGUCCGACGAUCGCUUCGAUAUCCGCAUGCUAGAUUCCACGCAGCUGUCACUUGCUCAGCUCCAGUCACAGCAGCCUUGCUCAUCUUCCAGCUCCUCCUGUCCCACCAAGGCAGAAUUCAAGCCCUCUCUUACCAAAGCUGCCACCAAAGACUUACAAACGGGAGCUUUCCCACCCGCCACUGUAUAGACUGCCUCUGCUGGAAAAUGCAGAAACUCCUCAAUGACCUUGGCCAUAUGUAGUCAUUGACACUGGAAUAGUAUUUGUAAAGGUUUUUAAUUUAUUCAAAAAGACUCUUGCGGUCGCACUAGUGUGGAAUUCUCGGGUGUCAAGG
B6: ENSMUSG00000028439.142|Fam219a (ssRNA)
RNA: GGGAGUUCUACAGUCCGACGAUCGCUUCGAUAUCCGCAUGCUACGCCCUGCCACCCCCAGUCUUCUGUCUAUUGGUUCCAGGCUGGAAGCAAGAGAUAAGGCUGGCCUCCUGUGCCCCAUUGCCAUUUCACCCUAGCUCAAAGUCCAGGAGCCAGGCUUCCAGAAAGGCUCUUCAAGAGCAAGCUUAAGGAAAUACAGUGAGCCAAGUGGCUGUAUGAUAUGGUAUGGUAUGGUAUGGUAUGGUAUGGUAUGGUAUGCACAUGUGUGUGCAUGUGUGUGUGCCUGUGUGUGUGCGUGUGCGUGCUCUUGCGGUCGCACUAGUGUGGAAUUCUCGGGUGUCAAGG
B7: ENSMUSG00000028439.146|Fam219a (ssRNA)
RNA: GGGAGUUCUACAGUCCGACGAUCGCUUCGAUAUCCGCAUGCUAUCUAUUGGUUCCAGGCUGGAAGCAAGAGAUAAGGCUGGCCUCCUGUGCCCCAUUGCCAUUUCACCCUAGCUCAAAGUCCAGGAGCCAGGCUUCCAGAAAGGCUCUUCAAGAGCAAGCUUAAGGAAAUACAGUGAGCCAAGUGGCUGUAUGAUAUGGUAUGGUAUGGUAUGGUAUGGUAUGGUAUGGUAUGCACAUGUGUGUGCAUGUGUGUGUGCCUGUGUGUGUGCGUGUGCGUGUGUGUAUGUGUGUGCGUGUGUGUGCUCUUGCGGUCGCACUAGUGUGGAAUUCUCGGGUGUCAAGG
B8: ENSMUSG00000028439.145|Fam219a (ssRNA)
RNA: GGGAGUUCUACAGUCCGACGAUCGCUUCGAUAUCCGCAUGCUACUUCUGUCUAUUGGUUCCAGGCUGGAAGCAAGAGAUAAGGCUGGCCUCCUGUGCCCCAUUGCCAUUUCACCCUAGCUCAAAGUCCAGGAGCCAGGCUUCCAGAAAGGCUCUUCAAGAGCAAGCUUAAGGAAAUACAGUGAGCCAAGUGGCUGUAUGAUAUGGUAUGGUAUGGUAUGGUAUGGUAUGGUAUGGUAUGCACAUGUGUGUGCAUGUGUGUGUGCCUGUGUGUGUGCGUGUGCGUGUGUGUAUGUGUGUGCGUGCUCUUGCGGUCGCACUAGUGUGGAAUUCUCGGGUGUCAAGG
B9: ENSMUSG00000028439.144|Fam219a (ssRNA)
RNA: GGGAGUUCUACAGUCCGACGAUCGCUUCGAUAUCCGCAUGCUACCCAGUCUUCUGUCUAUUGGUUCCAGGCUGGAAGCAAGAGAUAAGGCUGGCCUCCUGUGCCCCAUUGCCAUUUCACCCUAGCUCAAAGUCCAGGAGCCAGGCUUCCAGAAAGGCUCUUCAAGAGCAAGCUUAAGGAAAUACAGUGAGCCAAGUGGCUGUAUGAUAUGGUAUGGUAUGGUAUGGUAUGGUAUGGUAUGGUAUGCACAUGUGUGUGCAUGUGUGUGUGCCUGUGUGUGUGCGUGUGCGUGUGUGUAUGUGUGCUCUUGCGGUCGCACUAGUGUGGAAUUCUCGGGUGUCAAGG
B10: ENSMUSG00000028439.139|Fam219a (ssRNA)
RNA: GGGAGUUCUACAGUCCGACGAUCGCUUCGAUAUCCGCAUGCUAUCUGCCUCAUCCCCACACCGCCCUGCCACCCCCAGUCUUCUGUCUAUUGGUUCCAGGCUGGAAGCAAGAGAUAAGGCUGGCCUCCUGUGCCCCAUUGCCAUUUCACCCUAGCUCAAAGUCCAGGAGCCAGGCUUCCAGAAAGGCUCUUCAAGAGCAAGCUUAAGGAAAUACAGUGAGCCAAGUGGCUGUAUGAUAUGGUAUGGUAUGGUAUGGUAUGGUAUGGUAUGGUAUGCACAUGUGUGUGCAUGUGUGUGUGCCUGCUCUUGCGGUCGCACUAGUGUGGAAUUCUCGGGUGUCAAGG
B11: ENSMUSG00000028439.143|Fam219a (ssRNA)
RNA: GGGAGUUCUACAGUCCGACGAUCGCUUCGAUAUCCGCAUGCUAGCCACCCCCAGUCUUCUGUCUAUUGGUUCCAGGCUGGAAGCAAGAGAUAAGGCUGGCCUCCUGUGCCCCAUUGCCAUUUCACCCUAGCUCAAAGUCCAGGAGCCAGGCUUCCAGAAAGGCUCUUCAAGAGCAAGCUUAAGGAAAUACAGUGAGCCAAGUGGCUGUAUGAUAUGGUAUGGUAUGGUAUGGUAUGGUAUGGUAUGGUAUGCACAUGUGUGUGCAUGUGUGUGUGCCUGUGUGUGUGCGUGUGCGUGUGUGUACUCUUGCGGUCGCACUAGUGUGGAAUUCUCGGGUGUCAAGG
B12: ENSMUSG00000004113.108|Cacna1b|97:101;113:118;234:238 (ssRNA)
RNA: GGGAGUUCUACAGUCCGACGAUCGCUUCGAUAUCCGCAUGCUAGGACCCAGCAAAUCCAAAUCCUAUGUCAUGGCCUCCAGCAUCCAGGGUGGGUCCUUGGGACUUUUCUUAGGAGGGACUUUCUGAGCCUCGUGGAGACACACGUUUGUCCAAAACACACGCAUGGGAGAUAGGGUACCCCUGAAAGCAAGGAAAGGAGCCCAGCUGUGGCCUGGUAGCACCUGCCGGCACCAGUGAUCUCACGUCUCUUGUGGUCUUGGAGUCAAAUAGCACAUCAUACUAGAGAUGCGCUCAAGGGCCUGCUCUUGCGGUCGCACUAGUGUGGAAUUCUCGGGUGUCAAGG
B13: ENSMUSG00000042529.323|Kcnj12 (ssRNA)
RNA: GGGAGUUCUACAGUCCGACGAUCGCUUCGAUAUCCGCAUGCUAGAUGCUGUAUUUUCAAAUUCUCCUGCCCUCUUUUCCCCUUUUUCCCUGUAUUUAUUUAUUGCUUGUGCUAAAGACCAAACUAGCCGCCCCCUUUAGUGCACCCAAUGGAGGAAGCCACUGAGGGGGGAGCCGUGUGCCUGUGCCAGGCAGGAAAGCUUGGCCCCUGGGAAGUGUGUGAGAAGGAAAACCAGGGUGUGUGUGCACGCAUGUGCAGACGUGCUCACACGAUCGUCUCCCUGUGUGGGAAACUUGGUAUGCAGCUCUUGCGGUCGCACUAGUGUGGAAUUCUCGGGUGUCAAGG

Over roughly 9,900 sequences, “r (bound/input frequency ratio)” has its median near 0.7; the highest 2% begin near 6.5. This is one part of a sample in which the highest values are shown more often than they occur.

Chain of TDP-43 (Q13148 whole entry): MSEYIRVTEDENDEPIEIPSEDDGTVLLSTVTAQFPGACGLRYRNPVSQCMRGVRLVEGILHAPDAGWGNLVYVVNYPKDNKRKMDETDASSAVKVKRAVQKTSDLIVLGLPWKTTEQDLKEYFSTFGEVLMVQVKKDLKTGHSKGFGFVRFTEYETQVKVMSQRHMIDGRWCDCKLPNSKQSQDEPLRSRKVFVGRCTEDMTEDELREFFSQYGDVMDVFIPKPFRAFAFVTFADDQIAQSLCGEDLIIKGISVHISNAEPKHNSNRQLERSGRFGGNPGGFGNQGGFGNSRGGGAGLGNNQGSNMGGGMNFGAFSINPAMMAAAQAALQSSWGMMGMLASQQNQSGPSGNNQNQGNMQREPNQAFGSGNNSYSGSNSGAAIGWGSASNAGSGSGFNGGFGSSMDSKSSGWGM

This assay concerns the target TDP-43 (Homo sapiens, UniProt Q13148 1-414). In words: RNA Bind-n-Seq with designed 260-mer pool; 25 mM Tris-HCl, 150 mM KCl, 3 mM MgCl2, BSA (printed 500 mg/mL), 20 units/mL SUPERase IN; pH not stated; 500 nM RNA pool, 1 h, 4 C; TDP-43 5, 50, 500 nM; high values mean tight binding. As to conditions: protein: recombinant; tags: SBP (GST cleaved off with PreScission; pGEX-GST-SBP). Summed up: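 Recombinant SBP-tagged TDP-43 at 5, 50 or 500 nM was captured on streptavidin beads, then incubated 1 h at 4 °C with 500 nM of an in vitro-transcribed 260-nt 3′ UTR oligo pool in 25 mM Tris-HCl, 150 mM KCl, 3 mM MgCl2, BSA and SUPERase IN. Bound RNA was washed, eluted with biotin, reverse transcribed, PCR-amplified and sequenced. Binding is R, each oligo's mapped-read-normalized abundance in the bound sample divided by its abundance in input. Duplicates used two independent protein batches.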
Take B1: the binding signal is 2.02 R (bound/input frequency ratio).
Consider B2, for which the binding signal is 0.798 R (bound/input frequency ratio).
Under B3 stands 0.798 R (bound/input frequency ratio); under B4, 0.367 R (bound/input frequency ratio); under B5, 0.462 R (bound/input frequency ratio).
For B6, the binding signal is 4.5 R (bound/input frequency ratio).
In the case of B7 it was 7.87 R (bound/input frequency ratio).
In the case of B8 it was 8.23 R (bound/input frequency ratio).
With B9, the binding signal is 6.06 R (bound/input frequency ratio).
Under B10 stands 2.12 R (bound/input frequency ratio); under B11, 5.96 R (bound/input frequency ratio); under B12, 0.293 R (bound/input frequency ratio).
Regarding B13, the binding signal is 2.13 R (bound/input frequency ratio).

The values are drawn from publication PMC12864922, “TDP-43 directly inhibits mRNA accumulation in neurites through modulation of mRNA stability”.
